# According to PubChem BioAssay AID2783 (National Center for Advancing Translational Sciences (NCATS), 2010):
# Results filed as inconclusive are left out. Calls of active or inactive are those of the source. The call rests on the fitted dose curve; in most records, active means well fitted inhibition curve with a large enough effect in the polarisation, with a control signal flat (not every such curve was filed as active); inconclusive means small, poorly fitted or top-dose-only effect, or effect the other way, or a change in a side signal; inactive means no such curve, though single readings can be large or run the other way; the % refers to the polarisation.
# Target: Menin (Homo sapiens) (UniProt O00255)
# Sequence (O00255 whole entry, looked up): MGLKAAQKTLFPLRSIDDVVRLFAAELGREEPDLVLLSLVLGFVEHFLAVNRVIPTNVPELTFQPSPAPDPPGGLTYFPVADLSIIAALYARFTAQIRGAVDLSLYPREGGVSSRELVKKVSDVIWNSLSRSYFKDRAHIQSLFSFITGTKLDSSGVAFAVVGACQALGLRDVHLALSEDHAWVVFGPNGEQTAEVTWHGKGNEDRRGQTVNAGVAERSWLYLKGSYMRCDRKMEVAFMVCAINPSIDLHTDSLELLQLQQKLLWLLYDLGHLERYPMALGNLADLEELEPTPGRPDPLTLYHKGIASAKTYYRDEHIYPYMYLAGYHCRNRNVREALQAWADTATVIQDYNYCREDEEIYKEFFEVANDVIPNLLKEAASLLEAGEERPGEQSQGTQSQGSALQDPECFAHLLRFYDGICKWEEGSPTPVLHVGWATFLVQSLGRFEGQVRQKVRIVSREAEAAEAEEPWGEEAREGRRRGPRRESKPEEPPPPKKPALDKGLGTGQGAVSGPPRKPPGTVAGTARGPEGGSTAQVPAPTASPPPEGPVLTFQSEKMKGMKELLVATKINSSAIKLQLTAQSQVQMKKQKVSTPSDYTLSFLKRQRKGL
# Experiment: Confirmation of Inhibitors Targeting the Menin-MLL Interaction in MLL Related Leukemias: Competition With Fluorescein Labeled MLL-derived Peptide
# Settings: Fluorescence polarization, fluorescein-MLL peptide displacement from menin; series mostly up to 100 µM
row,SMILES,outcome
1,O=C(C1=C(O)C(=O)N(CCN2CCOCC2)C1c1cccc(Br)c1)c1cccs1 (centres undefined),inactive
2,COc1ccc(C2Nc3ccc4ccccc4c3-c3c2c(=O)oc2ccccc32)cc1 (centres undefined),inactive
3,O=C(Nc1ccc2ccccc2c1)c1cn(-c2ccccc2)nc1-c1cccs1,inactive
4,COc1cc(OC)c2ccc(=O)oc2c1C(CCN1CCOCC1)c1ccc(N(C)C)cc1 (centres undefined),inactive
5,CCn1ncc(C(=O)Nc2cc(C)on2)c1C,inactive
6,Clc1ccc(-c2nnc(-c3ccccc3)nc2-c2c[nH]c3ccccc23)cc1,inactive
7,O=[N+]([O-])CC(c1ccccc1)P(=O)(c1ccccc1)c1ccccc1 (centres undefined),inactive
8,Cc1cc2nc(-c3ccc(SCC(=O)Nc4ccc5c(c4)OCCO5)nc3)[nH]c2cc1C,inactive
9,CC(NC(=O)c1cnc2ccccc2n1)c1ccccc1 (centres undefined),inactive
10,COc1ccc(C)cc1N(C(=O)c1snc(C(N)=O)c1N)C(C(=O)NC1CCCC1)c1ccc(F)cc1 (centres undefined),inactive
11,Cc1ccc(-c2csc(NC(=O)c3ccc(S(=O)(=O)N4CCc5ccccc54)cc3)n2)cc1,inactive
12,CN(C)CCc1c[nH]c2ccc(CC3COC(=O)N3)cc12 (centres undefined),inactive
13,COc1ccccc1/C=N/n1c(N)c(S(=O)(=O)c2cccs2)c2nc3ccccc3nc21,inactive
14,CC(C)Sc1nc(N2CCOCC2)c2c3c(sc2n1)COC(C)(C)C3,inactive
15,CCOc1ccc(NC(=O)c2cccc(OC(=S)N3CCC(C)CC3)c2)cc1,inactive
16,CC(Sc1nnc(Nc2ccccc2)s1)C(=O)Nc1nc(-c2ccccc2)cs1 (centres undefined),inactive
17,O=C(Nc1cccn(Cc2c(Cl)cccc2Cl)c1=O)c1c(Cl)cccc1Cl,inactive

row,SMILES,outcome
1,O=C(CCn1nc(-c2ccccc2)ccc1=O)N1CCN(c2ccccn2)CC1,inactive
2,OC(c1ccccn1)(c1ccccn1)c1ccccn1,inactive
3,COc1cc(SC)ccc1C(=O)Nc1cccc(C2OCCCO2)c1,inactive
4,Cc1[nH]nc(-c2ccc(OCc3cnn(-c4ccccc4)c3)c(C)c2O)c1Oc1ccccc1,inactive
5,COc1ccc(-c2cc(=O)c3c(O)cc(O)c(-c4cc(-c5cc(=O)c6c(O)cc(OC)cc6o5)ccc4OC)c3o2)cc1,inactive
6,COc1ccc2[nH]c(=O)c(CN(Cc3cccs3)C(=S)Nc3cccc(C)c3)cc2c1,inactive
7,Cc1ccccc1-c1n[nH]c(=S)n1C,inactive
8,Cc1ccc(NC(=O)C(OC(=O)c2ccc(C=O)cc2)c2ccccc2)cc1Cl (centres undefined),inactive
9,Cc1ccc(C2=NN(C(=O)c3ccccc3F)C(c3ccccc3F)C2)cc1 (centres undefined),inactive
10,Cc1ccc(-c2cc(C(=O)Nc3cc(C)ccc3O)no2)cc1,inactive
11,O=[N+]([O-])c1ccc(S(=O)(=O)c2ccccc2)nc1,inactive
12,COc1ccccc1C(=O)Nc1ccccc1SC(=O)c1ccccc1OC,inactive
13,CN(C)CCCNCC(=O)c1c(-c2ccccc2)n(C)c2ccccc12,inactive
14,O=C(CS)Nc1ccc2ccccc2c1,inactive
15,CSC[C@@H]1NC(=S)N(c2ccc(C)cc2)C1=O,inactive
16,Cc1cc(C)c2c(=O)cc(C(=O)NCc3ccccc3)oc2c1,inactive
17,Cc1ccc(C#CC(C)(O)C(C)(C)C)cn1 (centres undefined),inactive
